# PubChem BioAssay (Tox21)
# Inconclusive results are not listed. Entries that show only a call come without a potency. A number with no mark means an inactive call. Active and inactive are the calls of the source. Calls come from the whole dose curve; as a rule, active = well fitted curve in the direction sought with a large enough effect in the repeat runs; inconclusive = weak or mixed curves; inactive = no such curve, though single readings can be large; an effect the other way counts as inactive or inconclusive.
# Tests used:
# [1] = molecular target: Cytochrome P450 2C19 (Homo sapiens) (UniProt P33261); test: Cytochrome P450 Family 2 Subfamily C Member 19 (CYP2C19) small molecule antagonists: luciferase reporter qHTS assay (AID 1671197); note: nearly all actives have a fitted effect of over 65% in size; for activity change, negative = inhibition: series mostly up to about 120 µM
# Chain of Cytochrome P450 2C19 (Homo sapiens) (P33261 whole entry, looked up): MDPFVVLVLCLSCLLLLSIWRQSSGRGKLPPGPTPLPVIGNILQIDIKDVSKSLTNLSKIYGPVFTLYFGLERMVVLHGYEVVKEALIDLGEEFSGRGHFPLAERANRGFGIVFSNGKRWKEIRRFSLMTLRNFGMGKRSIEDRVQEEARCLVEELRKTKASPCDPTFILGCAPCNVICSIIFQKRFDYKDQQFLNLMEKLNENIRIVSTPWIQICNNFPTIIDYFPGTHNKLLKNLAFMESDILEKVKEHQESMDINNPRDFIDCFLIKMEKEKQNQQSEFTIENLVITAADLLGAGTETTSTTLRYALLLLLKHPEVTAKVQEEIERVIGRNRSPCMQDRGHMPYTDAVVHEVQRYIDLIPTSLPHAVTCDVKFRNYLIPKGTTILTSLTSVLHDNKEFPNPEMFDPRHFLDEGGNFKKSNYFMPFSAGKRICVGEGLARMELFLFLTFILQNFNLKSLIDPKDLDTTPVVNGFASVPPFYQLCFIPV
# How it was run: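 CYP2C19 P450-Glo, 1536-well qHTS. Cpd + enzyme/proluciferin substrate 10 min RT; + NADPH regen, 37C 1 h; stop with luciferin detection reagent, 20 min RT, luminescence (RLU). Pos ctrl ketoconazole.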
# [2] = molecular target: Cytochrome P450 2C9 (Homo sapiens) (UniProt P11712); test: Cytochrome P450 Family 2 Subfamily C Member 9 (CYP2C9) small molecule antagonists: luciferase reporter qHTS assay (AID 1671198); note: nearly all actives have a fitted effect of over 50% in size; for activity change, negative = inhibition: series mostly up to about 120 µM
# Chain of Cytochrome P450 2C9 (Homo sapiens) (P11712 whole entry, looked up): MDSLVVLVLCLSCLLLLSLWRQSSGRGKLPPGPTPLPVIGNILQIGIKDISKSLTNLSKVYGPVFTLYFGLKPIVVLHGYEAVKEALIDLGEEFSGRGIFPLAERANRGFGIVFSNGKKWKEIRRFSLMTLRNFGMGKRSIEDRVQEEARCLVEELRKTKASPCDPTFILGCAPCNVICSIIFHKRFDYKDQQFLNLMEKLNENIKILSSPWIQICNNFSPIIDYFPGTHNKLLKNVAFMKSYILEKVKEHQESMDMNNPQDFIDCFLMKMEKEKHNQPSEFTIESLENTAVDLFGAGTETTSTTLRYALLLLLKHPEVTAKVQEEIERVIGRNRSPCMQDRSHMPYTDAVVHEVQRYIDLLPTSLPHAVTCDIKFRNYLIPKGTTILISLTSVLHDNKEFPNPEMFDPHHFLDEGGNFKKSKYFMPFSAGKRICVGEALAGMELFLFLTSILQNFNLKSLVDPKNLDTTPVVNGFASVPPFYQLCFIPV
# How it was run: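 CYP2C9 activity was measured with a P450-Glo proluciferin substrate. Enzyme–substrate mix was held with compound for 10 min at room temperature, then NADPH regeneration solution was added for 1 h at 37C. Luciferin product was read as luminescence.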
# [3] = molecular target: Cytochrome P450 1A2 (Homo sapiens) (UniProt P05177); test: Cytochrome P450 Family 1 Subfamily A Member 2 (CYP1A2) small molecule antagonists: luciferase reporter qHTS assay (AID 1671199); note: nearly all actives have a fitted effect of over 50% in size; for activity change, negative = inhibition: series mostly up to about 120 µM
# Chain of Cytochrome P450 1A2 (Homo sapiens) (P05177 whole entry, looked up): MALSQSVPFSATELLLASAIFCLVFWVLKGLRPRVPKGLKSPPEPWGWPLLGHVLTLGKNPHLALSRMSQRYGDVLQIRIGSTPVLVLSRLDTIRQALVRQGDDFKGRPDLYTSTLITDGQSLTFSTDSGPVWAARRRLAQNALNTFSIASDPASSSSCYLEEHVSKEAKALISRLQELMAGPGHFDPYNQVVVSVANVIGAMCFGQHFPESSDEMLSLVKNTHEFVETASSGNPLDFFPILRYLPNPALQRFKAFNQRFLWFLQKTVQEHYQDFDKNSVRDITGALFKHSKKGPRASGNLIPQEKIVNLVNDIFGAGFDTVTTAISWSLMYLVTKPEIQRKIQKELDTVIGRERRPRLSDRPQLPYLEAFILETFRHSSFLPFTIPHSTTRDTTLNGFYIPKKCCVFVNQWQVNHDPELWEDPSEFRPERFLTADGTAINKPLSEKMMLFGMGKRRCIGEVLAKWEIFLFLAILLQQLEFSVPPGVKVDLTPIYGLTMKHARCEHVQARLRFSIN
# How it was run: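 CYP1A2 turnover of a luminogenic substrate was quantified after 1 h with NADPH regeneration at room temperature. Furafylline served as positive control.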
# [4] = molecular target: Voltage-gated inwardly rectifying potassium channel KCNH2 (Homo sapiens) (UniProt Q12809); test: Human Ether-a-go-go-Related Gene (hERG) channel small molecule antagonists: fluorescence cell-based qHTS assay (AID 1671200); note: nearly all actives have a fitted effect of over 50% in size;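 for activity change, negative = inhibition: hERG-expressing U2OS cells given a thallium stimulus after FluxOR II dye loading; series mostly up to about 77 µM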
# Chain of Voltage-gated inwardly rectifying potassium channel KCNH2 (Homo sapiens) (Q12809 whole entry, looked up): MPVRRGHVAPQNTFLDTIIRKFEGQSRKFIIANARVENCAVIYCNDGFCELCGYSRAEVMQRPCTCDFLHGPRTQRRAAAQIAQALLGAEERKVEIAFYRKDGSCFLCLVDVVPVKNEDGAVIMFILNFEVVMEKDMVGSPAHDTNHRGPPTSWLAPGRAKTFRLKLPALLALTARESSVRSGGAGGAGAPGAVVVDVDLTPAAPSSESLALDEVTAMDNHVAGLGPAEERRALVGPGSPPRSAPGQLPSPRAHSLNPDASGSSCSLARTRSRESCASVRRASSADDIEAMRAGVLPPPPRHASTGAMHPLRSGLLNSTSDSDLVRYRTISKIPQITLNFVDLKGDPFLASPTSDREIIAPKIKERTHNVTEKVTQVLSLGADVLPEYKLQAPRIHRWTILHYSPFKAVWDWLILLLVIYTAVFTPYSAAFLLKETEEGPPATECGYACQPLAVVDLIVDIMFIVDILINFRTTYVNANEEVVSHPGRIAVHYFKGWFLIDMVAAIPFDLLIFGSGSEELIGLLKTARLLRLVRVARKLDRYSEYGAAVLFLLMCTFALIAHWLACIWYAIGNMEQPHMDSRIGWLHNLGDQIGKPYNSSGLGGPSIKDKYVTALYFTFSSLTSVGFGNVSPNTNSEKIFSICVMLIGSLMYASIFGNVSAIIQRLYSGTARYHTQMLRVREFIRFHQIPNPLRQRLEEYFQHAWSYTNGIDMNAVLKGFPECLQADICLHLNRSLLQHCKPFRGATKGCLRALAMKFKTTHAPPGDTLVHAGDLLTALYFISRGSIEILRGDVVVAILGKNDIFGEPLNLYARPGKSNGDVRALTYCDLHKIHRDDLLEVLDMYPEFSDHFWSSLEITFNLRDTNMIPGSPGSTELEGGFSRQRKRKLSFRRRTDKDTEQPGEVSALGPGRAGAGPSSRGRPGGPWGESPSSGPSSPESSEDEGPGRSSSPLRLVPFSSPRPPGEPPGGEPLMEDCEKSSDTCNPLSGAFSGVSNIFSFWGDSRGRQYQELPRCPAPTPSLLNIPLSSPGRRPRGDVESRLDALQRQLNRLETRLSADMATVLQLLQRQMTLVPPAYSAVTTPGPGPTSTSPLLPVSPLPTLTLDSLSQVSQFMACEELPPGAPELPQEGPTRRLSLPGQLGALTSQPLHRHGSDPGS
# How it was run: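 Channel function was assessed by thallium flux. Cells seeded the previous day and kept at 37 C took up FluxOR II dye over 1 h in the dark at room temperature, then sat another 10 min before stimulation.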
# [5] = molecular target: Cytochrome P450 2D6 (Homo sapiens) (UniProt P10635); test: Cytochrome P450 Family 2 Subfamily D Member 6 (CYP2D6) small molecule antagonists: luciferase reporter qHTS assay (AID 1671196); note: nearly all actives have a fitted effect of over 50% in size; for activity change, negative = inhibition: series mostly up to about 120 µM
# Chain of Cytochrome P450 2D6 (Homo sapiens) (P10635 whole entry, looked up): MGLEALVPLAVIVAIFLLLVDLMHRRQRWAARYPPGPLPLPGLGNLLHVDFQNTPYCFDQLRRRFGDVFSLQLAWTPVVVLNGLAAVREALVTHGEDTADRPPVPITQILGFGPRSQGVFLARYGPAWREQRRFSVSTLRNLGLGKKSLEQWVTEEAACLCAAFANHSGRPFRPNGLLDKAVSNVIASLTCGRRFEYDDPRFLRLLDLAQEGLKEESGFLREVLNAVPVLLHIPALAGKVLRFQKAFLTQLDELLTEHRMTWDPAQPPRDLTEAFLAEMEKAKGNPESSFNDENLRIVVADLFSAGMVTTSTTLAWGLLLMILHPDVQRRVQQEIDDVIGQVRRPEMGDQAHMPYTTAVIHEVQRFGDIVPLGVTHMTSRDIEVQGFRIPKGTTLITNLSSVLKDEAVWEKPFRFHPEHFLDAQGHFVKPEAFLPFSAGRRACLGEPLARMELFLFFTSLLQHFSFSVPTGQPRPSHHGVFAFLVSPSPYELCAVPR
# How it was run: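 Luminescence (RLU), read 20 min after detection reagent, indicated CYP2D6 conversion of proluciferin to luciferin during a 1 h NADPH-dependent reaction at room temperature.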
# [6] = molecular target: Cytochrome P450 3A4 (Homo sapiens) (UniProt P08684); test: Cytochrome P450 Family 3 Subfamily A Member 4 (CYP3A4) small molecule antagonists: luciferase reporter qHTS assay (AID 1671201); note: nearly all actives have a fitted effect of over 50% in size; for activity change, negative = inhibition: series mostly up to about 120 µM
# Chain of Cytochrome P450 3A4 (Homo sapiens) (P08684 whole entry, looked up): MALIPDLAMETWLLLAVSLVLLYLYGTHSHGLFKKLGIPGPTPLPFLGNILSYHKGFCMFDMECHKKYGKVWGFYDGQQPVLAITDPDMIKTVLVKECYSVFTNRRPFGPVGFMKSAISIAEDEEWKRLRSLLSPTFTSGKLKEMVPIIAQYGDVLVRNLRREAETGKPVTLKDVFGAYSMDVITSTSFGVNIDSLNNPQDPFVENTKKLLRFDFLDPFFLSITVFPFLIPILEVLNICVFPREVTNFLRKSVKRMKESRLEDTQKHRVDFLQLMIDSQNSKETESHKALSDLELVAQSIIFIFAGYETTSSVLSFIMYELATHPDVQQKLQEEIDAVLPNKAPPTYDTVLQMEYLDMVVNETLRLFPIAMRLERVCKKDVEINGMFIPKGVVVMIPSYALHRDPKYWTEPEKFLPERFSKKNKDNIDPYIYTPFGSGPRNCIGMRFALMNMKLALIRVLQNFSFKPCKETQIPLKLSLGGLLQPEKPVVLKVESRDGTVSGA
# How it was run: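 Compounds in DMSO were pin-transferred onto CYP3A4 enzyme-substrate mix and held 10 min at room temperature. NADPH regenerating solution started the reaction for 1 h; luciferin detection reagent stopped it, and luminescence was read after 20 min.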
# Potency is the fitted concentration of half-maximal effect.
structure (smiles),measurement,setting,value
C=CC(C)(O)CC/C=C(/C)CCC=C(C)C (stereo unspecified),Potency,[1],10 µM (active)
same,Potency,[2],31.7 µM (active)
same,Potency,[3],39.9 µM (active)
same,Potency,[4],inactive
CCCCCCCCCCCCSCCOCCO,Potency,[5],inactive
same,Potency,[2],24.5 µM (active)
same,Potency,[3],15.5 µM (active)
same,Potency,[4],inactive
same,Potency,[6],inactive
CC[C@H](NC(C)C)[C@H](O)c1ccc(O)c2[nH]c(=O)ccc12,Potency,[1],inactive
same,Potency,[2],inactive
same,Potency,[3],inactive
same,Potency,[4],inactive
same,Potency,[6],inactive
CC(C)=CCCC(C)C=O (stereo unspecified),Potency,[5],inactive
same,Potency,[3],inactive
same,Potency,[4],inactive
same,Potency,[6],35.6 µM (active)
CC1(C)[C@@H]2CC[C@]3(C2)[C@@H]1C(=O)CCC3(C)C,Potency,[5],31.7 µM (active)
same,Potency,[1],39.9 µM (active)
same,Potency,[4],inactive
same,Potency,[6],17.8 µM (active)
Clc1ccccc1-c1nc(-c2ccncc2)no1,Potency,[5],13.8 µM (active)
same,Potency,[1],0.977 µM (active)
same,Potency,[4],inactive
same,Potency,[6],30.9 µM (active)
Cc1c(-c2cccnc2)c2ccccc2n1CCCCC(=O)O,Potency,[5],inactive
same,Potency,[2],31.7 µM (active)
same,Potency,[3],31.7 µM (active)
same,Potency,[4],inactive
same,Potency,[6],5.03 µM (active)
c1ccc(-c2ccc(-c3ccccc3)cc2)cc1,"activity change, negative = inhibition",[5],-3.95% [at 23.6 µM]
same,"activity change, negative = inhibition",[2],-16.3% [at 23.6 µM]
same,"activity change, negative = inhibition",[4],1.54% [at 15.8 µM]
same,"activity change, negative = inhibition",[6],-14.7% [at 23.6 µM]
CC1(COc2ccc(CC3SC(=O)NC3=O)cc2)CCCCC1 (stereo unspecified),Potency,[5],inactive
same,Potency,[3],inactive
same,Potency,[4],inactive
same,Potency,[6],inactive
Cc1cc(SC2=C(O)C[C@@](CCc3ccc(N)cc3)(C(C)C)OC2=O)c(C(C)(C)C)cc1CO,Potency,[5],inactive
same,Potency,[4],inactive
same,Potency,[6],3.99 µM (active)
C=Cc1ccc(C=C)cc1,Potency,[5],inactive
same,Potency,[2],inactive
same,Potency,[4],inactive
CC(C)(C)c1cc(C=O)cc(C(C)(C)C)c1O,Potency,[5],inactive
same,Potency,[3],inactive
same,Potency,[4],inactive
same,Potency,[6],inactive
O=C(OC1C[C@H]2CC[C@@H](C1)[N+]21CCCC1)C(O)(c1ccccc1)c1ccccc1 (stereo partly specified),Potency,[5],4.9 µM (active)
same,Potency,[2],inactive
same,Potency,[3],inactive
same,Potency,[4],inactive
COc1cccc([C@H](O)C2CCN(CCc3ccc(F)cc3)CC2)c1OC,Potency,[5],2 µM (active)
same,Potency,[2],inactive
same,Potency,[3],inactive
same,Potency,[6],inactive
CCCCCCC/C=C/C=O,Potency,[5],39.9 µM (active)
same,Potency,[1],79.6 µM (active)
same,Potency,[4],inactive
same,Potency,[6],inactive
O=C(O)CCc1nc2ccccc2[nH]1,Potency,[5],inactive
same,Potency,[2],inactive
same,Potency,[3],inactive
same,Potency,[4],inactive
same,Potency,[6],inactive
CCn1nc(Cc2ccccc2)cc1C1CCN(C[C@H]2C[C@H](N(C)[C@@H](C(=O)O)C(C)C)C[C@@H]2c2cccc(F)c2)CC1,Potency,[5],35.6 µM (active)
same,Potency,[4],13.8 µM (active)
O=C(OCCOCCOCCOC(=O)c1ccccc1)c1ccccc1,Potency,[1],20 µM (active)
same,Potency,[2],inactive
same,Potency,[3],17.8 µM (active)
same,Potency,[4],inactive
same,Potency,[6],inactive
C=CC(=O)NC(C)(C)C,Potency,[5],inactive
same,Potency,[2],inactive
same,Potency,[4],inactive
same,Potency,[6],inactive
CC1(C)CC(O)CC(C)(C)N1[O],Potency,[5],inactive
same,Potency,[2],inactive
same,Potency,[3],inactive
same,Potency,[4],inactive
same,Potency,[6],inactive
CC(C)Oc1ccccc1O,Potency,[5],inactive
same,Potency,[2],inactive
same,Potency,[3],inactive
same,Potency,[4],inactive
same,Potency,[6],inactive
CCCCCCCCCCCCCCCCCCCl,"activity change, negative = inhibition",[5],-4.65% [at 10.5 µM]
same,"activity change, negative = inhibition",[2],-2.7% [at 10.5 µM]
same,"activity change, negative = inhibition",[3],-4.9% [at 10.5 µM]
same,"activity change, negative = inhibition",[4],6.07% [at 6.97 µM]
same,"activity change, negative = inhibition",[6],-1.1% [at 10.5 µM]
Oc1ccc(CCNCCCCCCNCCc2ccccc2)cc1O,Potency,[5],15.5 µM (active)
same,Potency,[3],inactive
same,Potency,[4],inactive
same,Potency,[6],inactive
O=C(OCCN1CCOCC1)c1cccnc1Nc1cccc(C(F)(F)F)c1,Potency,[5],inactive
same,Potency,[2],17.4 µM (active)
same,Potency,[4],10.7 µM (active)
CC(=O)CC/C=C(\C)CC/C=C(\C)CC/C=C(\C)CCC=C(C)C,Potency,[5],inactive
same,Potency,[2],30.9 µM (active)
same,Potency,[4],inactive
CC(O)C(C)O (stereo unspecified),Potency,[5],inactive
same,Potency,[1],inactive
same,Potency,[4],inactive
same,Potency,[6],inactive
O=C(O)c1cccnc1Nc1cccc(C(F)(F)F)c1,Potency,[5],inactive
same,Potency,[1],inactive
same,Potency,[4],inactive
same,Potency,[6],inactive
COC(=O)/C=C/C(C)=C\C=C\C(C)=C\C=C\C=C(C)\C=C\C=C(C)\C=C\C(=O)O,Potency,[5],39.9 µM (active)
same,Potency,[3],inactive
same,Potency,[4],inactive
C[C@H](CN1CCCC1)C(=O)c1ccc(C(F)(F)F)cc1,Potency,[5],1.55 µM (active)
same,Potency,[2],inactive
same,Potency,[4],inactive
same,Potency,[6],inactive
Clc1cc(Cl)c2c(c1)N=C1CCCCCN1C2,Potency,[5],2.75 µM (active)
same,Potency,[2],inactive
same,Potency,[3],5.49 µM (active)
same,Potency,[4],9.52 µM (active)
same,Potency,[6],inactive
Clc1cccc(C(c2ccc3nc[nH]c3c2)n2ccnc2)c1 (stereo unspecified),Potency,[1],2.75 µM (active)
same,Potency,[2],8.71 µM (active)
same,Potency,[3],15.5 µM (active)
same,Potency,[4],inactive
